From PubChem BioAssay (NCI)
Compounds without any hit were thinned out: in the full panel of roughly 83,000, 20% have a hit.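 Step 1: grow cells in 96-well plates. Step 2: add test compound at a single concentration. Step 3: incubate 48 h. Step 4: record percent growth.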 A number with no mark means an inactive call. Activity calls are given as the source filed them. How the source made its calls: active means growth percent below 10; inactive means the rest.

Tested on: SN12C renal
Experiment: NCI-60 one-dose screen, 48 h (100 = growth as untreated, 0 = no growth, -100 = all killed)
Settings: 10 µM

| Compound | growth |
| --- | --- |
| O=C(/C=C/c1ccco1)c1nc2ccccc2n1Cc1ccc(Br)cc1 | 43.4% |
| O=C(/C=C/c1ccco1)c1nc2ccccc2n1Cc1ccc(F)cc1 | 79.2% |
| COc1cc2cc(C(=O)N3C[C@@H](CCl)c4c3cc(OC(=O)N3CCN(C)[C@@H]5CSSC[C@@H]53)c3ccccc43)[nH]c2c(OC)c1OC | -44.6% (active) |
| C#CC[Se]C(=O)c1ccc2n[se]nc2c1 | 56.3% |
| O=C(/C=C/c1ccc(Cl)cc1Cl)c1nc2ccccc2n1Cc1ccc(F)cc1 | 60.4% |
| O=C(/C=C/c1ccc(Cl)cc1)c1nc2ccccc2n1Cc1ccc(Br)cc1 | 52.9% |
| CCOP(=O)(OCC)C(NC(C)=O)C(=O)SCCN (centres undefined) | 97.9% |
| COc1cc2cc(C(=O)N3C[C@@H](CCl)c4c3cc(OC(=O)N3CCN(C)[C@@H]5CSSC[C@H]53)c3ccccc43)[nH]c2c(OC)c1OC | -62.1% (active) |
| COc1ccc2cc([C@H](C)C(=O)[Se]CCC#N)ccc2c1 | -16.8% (active) |
| CC12OOC(C)(OO1)C2CCC(=O)OCCNc1ccnc2cc(Cl)ccc12 (centres undefined) | 84.3% |
| CC(C)N=C([Se])NC(=O)c1cccs1 | -21.4% (active) |
| Cc1ccc2[nH]c(=S)n(-c3ccc(F)cc3)c(=O)c2c1 | 92.2% |
| CCOC(=O)C1=C(Nc2ccccc2)C(=O)OC12C(=O)Nc1ccccc12 (centres undefined) | 110% |
| CC12CCC3(CCC(=O)NCCCNc4ccnc5cc(Cl)ccc45)[C@@](C)(OO[C@]3(C)O1)O2 | -15.1% (active) |
| CC[C@]12C=CCN3CC[C@@]4(c5ccc(OC)cc5N(C)[C@H]4[C@@](O)(C(=O)OC)[C@@H]1OC(=O)CCCC[P+](C1CCCCC1)(C1CCCCC1)C1CCCCC1)[C@@H]32 | -57.9% (active) |
| CC(=O)Oc1ccccc1C(=O)[Se]C(=NC(C)C)NC(C)C | -78.7% (active) |
| COCCOCCOCCOc1ccc(-n2cc(CCCN(CCNc3ccnc4cc(Cl)ccc34)C(=O)CCC(=O)O[C@@H]3O[C@@H]4OC5(C)CC[C@H]6[C@H](C)CC[C@@H]([C@H]3C)[C@@]46OO5)nn2)cc1 | 52.2% |
| C[C@H]1[C@@H](CC(=O)N[C@@H](Cc2coc3ccccc23)B(O)O)O[C@@H]2OC3(C)CC[C@H]4[C@H](C)CC[C@@H]1[C@@]24OO3 | -78.6% (active) |
| COP(=O)(CC(F)(F)C(F)(F)F)OC | 76.2% |
| CC12OOC(C)(OO1)C2CCC(=O)NCCNc1ccnc2cc(Cl)ccc12 (centres undefined) | 99.4% |

| Compound | growth |
| --- | --- |
| CC[C@]12C=CCN3CC[C@@]4(c5ccc(OC)cc5N(C)[C@H]4[C@@](O)(C(=O)OC)[C@@H]1OC(=O)CCC[P+](c1ccc(C)cc1)(c1ccc(C)cc1)c1ccc(C)cc1)[C@@H]32 | -88.1% (active) |
| CC(C)N=C([Se])NC(=O)c1ccccc1 | -59.8% (active) |
| CC[C@]12C=CCN3CC[C@@]4(c5ccc(OC)cc5N(C)[C@H]4[C@@](O)(C(=O)OC)[C@@H]1OC(=O)CCC[P+](C1CCCCC1)(C1CCCCC1)C1CCCCC1)[C@@H]32 | -40.5% (active) |
| CC1=C(COCCOC(=O)c2ccc(S(=O)(=O)F)cc2)C2=C(C)C3(CC3)[C@@](C)(O)C(=O)C2=C1 | -19.9% (active) |
| CC[C@]12C=CCN3CC[C@@]4(c5ccc(OC)cc5N(C)[C@H]4[C@@](O)(C(=O)OC)[C@@H]1OC(=O)CCCC[P+](c1ccc(OC)cc1)(c1ccc(OC)cc1)c1ccc(OC)cc1)[C@@H]32 | -95.3% (active) |
| CC1=C(CCC=NNC(N)=O)C2=C(C)C3(CC3)[C@@](C)(O)C(=O)C2=C1 | -61.3% (active) |
| CC[C@@]12CC(C(=O)OC)=C3Nc4cc5c(cc4[C@@]34CCN(C[C@H]3O[C@H]31)[C@@H]24)[C@@H]1[C@H](O5)[C@@H](O)[C@@]2(CC)CC(C(=O)OC)=C3Nc4cc(OC)ccc4[C@@]34CCN1[C@@H]24 | 27.1% |
| CCOP(=O)(CC(F)(F)C(F)(F)F)OCC | 62.1% |
| CC1=C2C(=C[C@@](C)(COP(=O)(Oc3ccccc3)Oc3ccccc3)[C@@H]2O)C(=O)[C@@](C)(O)C12CC2 | -76.3% (active) |
| CC(=O)Oc1ccccc1C(=O)NC([Se])=NC1CCCCC1 | -42.7% (active) |
| C[C@H]1[C@H](OC(=O)CCC(=O)N(CCCc2cn(-c3ccc(CN4CCOCC4)cc3)nn2)CCNc2ccnc3cc(Cl)ccc23)O[C@@H]2OC3(C)CC[C@H]4[C@H](C)CC[C@@H]1[C@@]24OO3 | 23.2% |
| O=C(/C=C/c1ccc(Cl)cc1)c1nc2ccccc2n1Cc1ccc(F)cc1 | 19.7% |
| CC1=C(CCC=O)C2=C(C)C3(CC3)[C@@](C)(O)C(=O)C2=C1 | -82.3% (active) |
| O=C(NC([Se])=NC1CCCCC1)c1ccc2c(c1)OCO2 | 51.9% |
| C[C@H]1[C@H](OC(=O)CCC(=O)N(CCCc2cn(-c3ccc(C#N)cc3)nn2)CCNc2ccnc3cc(Cl)ccc23)O[C@@H]2OC3(C)CC[C@H]4[C@H](C)CC[C@@H]1[C@@]24OO3 | 58.9% |
| C[C@H]1[C@@H](Oc2ccc(-c3cn(-c4ccnc5cc(Cl)ccc45)nn3)cc2)O[C@@H]2OC3(C)CC[C@H]4[C@H](C)CC[C@@H]1[C@@]24OO3 | 24.3% |
| COc1ccc(/C=C/C(=O)c2nc3ccccc3n2Cc2ccc(Br)cc2)cc1 | 90.4% |
| COC(=O)CCn1c(-c2ccc(-n3cc(-c4ccc(O[C@H]5O[C@@H]6OC7(C)CC[C@H]8[C@H](C)CC[C@@H]([C@H]5C)[C@@]68OO7)cc4)nn3)cc2)nc2ccccc21 | 16.3% |
| C[C@H]1[C@H](OC(=O)CCC(=O)N(CCCc2cn(-c3ccc([N+](=O)[O-])cc3)nn2)CCNc2ccnc3cc(Cl)ccc23)O[C@@H]2OC3(C)CC[C@H]4[C@H](C)CC[C@@H]1[C@@]24OO3 | 54.9% |
